In PubChem BioAssay (NCATS):
Records with an inconclusive call do not appear. Values without a mark were called inactive. Activity calls are given as the source filed them. Calls come from the whole dose curve; as a rule, active = well fitted inhibition curve with a large enough effect; inconclusive = small, poorly fitted or top-dose-only effect; inactive = flat fitted curve, though single readings scatter.

Biological target: Calcium and integrin-binding protein 1 (Homo sapiens) (UniProt Q99828)
Assay: Primary qHTS for Identification of Calcium Integrin Binding Protein 1 (CIB1) Competitor (AID 1508620); note: top concentration of the series differs between compounds
Details: CIB1-GST / FITC-alphaIIb peptide fluorescence polarization; series mostly up to 57.7 µM; activity change, negative = inhibition: at the top concentration
Method in brief: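 Fluorescence polarization competition: GST-tagged CIB1 (1 uM final) preincubated with compound 15 min at room temperature, then FITC-labelled alphaIIb peptide (100 nM final) added. After 15 min at room temperature, polarization read at Ex 480/Em 540.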
% is set by controls: 0 for no effect and ±100 for the full control effect.

Calcium and integrin-binding protein 1 (Homo sapiens), sequence (Q99828 whole entry, looked up): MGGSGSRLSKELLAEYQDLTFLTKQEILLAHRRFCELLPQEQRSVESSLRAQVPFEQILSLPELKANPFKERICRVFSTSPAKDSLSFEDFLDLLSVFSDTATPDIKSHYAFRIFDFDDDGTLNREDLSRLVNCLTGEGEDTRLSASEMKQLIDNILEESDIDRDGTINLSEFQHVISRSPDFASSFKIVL

Structure (SMILES) | activity change, negative = inhibition | Potency
CC1=C2C=C(CO)C(CO)CCC2(C)CCC1=O (configuration not stated) | -6.87% [at 114 µM] | 
CC(=O)O[C@@H]1C[C@]2(C)[C@@]3(CCC4[C@@]5(C)CC[C@H](O[C@@H]6O[C@H](C(=O)O)[C@@H](O)[C@H](O[C@@H]7O[C@H](CO)[C@H](O)[C@H](O)[C@H]7O[C@@H]7O[C@@H](C)[C@H](O)[C@@H](O)[C@H]7O[C@@H]7OC[C@](O)(CO)[C@H]7O)[C@H]6O[C@@H]6O[C@H](CO)[C@H](O)[C@H](O)[C@H]6O)C(C)(C)C5CC[C@]42C)O[C@@H](O)[C@]12C3CC(C)(C)[C@@H](OC(=O)/C=C/c1ccc(O)c(O)c1)[C@@H]2OC(=O)/C=C/c1ccccc1 (some centres not stated) | 2.91% [at 12.4 µM] | 
O=C(C1CC1)N1CC[C@@H](Cc2n[nH]c(=O)n2-c2ccc(-c3ccc4occc4c3)cc2)C1 |  | inactive
CC(C)C1=CCC(C)(O)C(OC2OC(CO)C(O)C(O)C2O)C1 (configuration not stated) | -10.2% | 
OC[C@H]1O[C@@H](OCCc2ccc(O)cc2)[C@H](O)[C@@H](O)[C@@H]1O | -1.89% [at 114 µM] | 
C[C@@H]1CC[C@]2(C(=O)O[C@@H]3O[C@H](CO)[C@@H](O)[C@H](O)[C@H]3O)CC[C@]3(C)C(=CCC4[C@@]5(C)C[C@@H](O)[C@H](O)C(C)(C)C5CC[C@]43C)C2[C@]1(C)O (some centres not stated) | 0.644% [at 30.2 µM] | 
CC(=O)O[C@@H]1[C@@H](OC(=O)/C=C/c2ccccc2)[C@H](C)O[C@@H](O[C@H]2[C@@H]3C=CO[C@@H](O[C@@H]4O[C@H](CO)[C@@H](O)[C@H](O)[C@H]4O)[C@@H]3[C@@]3(CO)O[C@@H]23)[C@@H]1OC(C)=O | 2% [at 30.2 µM] | 
